The values below come from PubChem BioAssay AID602475 (National Center for Advancing Translational Sciences (NCATS), 2012).

Inconclusive results are not listed. A number with no mark means an inactive call. The source made the active and inactive calls. The call rests on the fitted dose curve; in most records, active means well fitted inhibition curve with a large enough effect; inconclusive means small, poorly fitted or top-dose-only effect; inactive means no such curve, though single readings can be large or run the other way.

The target of this assay is Luciferin 4-monooxygenase (Photinus pyralis) (UniProt P08659). Briefly: FLuc inhibitory activity for the follow-up compounds in a biochemical assay with an in-house formulation of detection reagent. To be noted: purified FLuc, luminescence; series mostly up to 25.6 µM; activity change, negative = inhibition: at the top concentration. The source says: NCGC Assay Overview: Firefly (Photinus pyralis) luciferase is one of the most commonly used transcriptional reporters. It is considered one of the more dynamically responsive reporters - that is, responsive to changes in reporter transcription - as it requires no post-translational modifications and is enzymatically active directly after protein synthesis (Wood, 1998). With no endogenous expression in mammalian cells and without the requirement of external excitation, it offers very little background signal, thus generally providing excellent signal to background for most assays. Previous profiling work to determine the prevalence of compounds that affect FLuc enzymatic activity (PubChem AID 411) identified that ~3% of the MLSMR library (then at ~72K) inhibited FLuc (Auld et al., 2008). […] Of the compounds identified in this profile that inhibited FLuc, 151 compounds were selected for further analysis, in an effort to better understand their mode of inhibiting FLuc. The assay described here was to determine the activity of the compounds in a FLuc assay that used an in-house formulation of detection reagent.
Sequence of Luciferin 4-monooxygenase (Photinus pyralis) (P08659 whole entry, looked up): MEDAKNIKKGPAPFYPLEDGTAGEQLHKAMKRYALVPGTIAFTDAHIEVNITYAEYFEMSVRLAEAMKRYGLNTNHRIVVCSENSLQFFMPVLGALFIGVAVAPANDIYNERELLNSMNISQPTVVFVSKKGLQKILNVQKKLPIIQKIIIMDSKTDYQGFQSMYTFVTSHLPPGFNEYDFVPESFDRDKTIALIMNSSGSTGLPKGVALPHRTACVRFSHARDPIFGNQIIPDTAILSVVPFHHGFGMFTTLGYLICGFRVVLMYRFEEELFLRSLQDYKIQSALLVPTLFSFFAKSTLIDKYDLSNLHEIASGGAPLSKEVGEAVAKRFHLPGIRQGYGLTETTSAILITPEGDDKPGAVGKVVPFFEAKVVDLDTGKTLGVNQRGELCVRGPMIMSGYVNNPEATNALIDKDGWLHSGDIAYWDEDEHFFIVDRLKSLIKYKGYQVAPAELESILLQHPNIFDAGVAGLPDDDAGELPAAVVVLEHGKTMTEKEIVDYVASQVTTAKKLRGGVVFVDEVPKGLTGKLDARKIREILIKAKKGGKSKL
NCGC Assay Protocol Summary: Reagents: 300mM Tris-HCl, 300mM Trizma base, 300mM MgCl, 1% Triton-X100, 5mM DTT, 500uM Coenzyme A trilithium salt (Sigma #C3019),450uM ATP (Sigma #A7699), 1mM D-luciferin sodium salt monohydrate (Biosynth #L8240); 10nM P. pyralis luciferase (Sigma #L9506) Control compounds used were two known firefly luciferase inhibitors (3-(5-(3-chlorophenyl)-1,2,4-oxadiazol-3-yl)benzoic acid and 5-(2-fluorophenyl)-3-phenyl-1,2,4-oxadiazole), and DMSO. Assay Summary: Six microliters of buffer containing firefly luciferase (final concentrations: 50mM Tris acetate, 10nM P. pyralis luciferase) are dispensed into each well of a Greiner white, solid-bottom 1536-well format plate using a flying reagent dispenser (FRD). These assay plates were then treated with 23nL of compound or DMSO using a Kalypsys pin tool, which allows for delivery of a 12-point intraplate titration of each compound to the assay plate (quantitative HTS), with final compound concentrations ranging from approximately ~25uM to 0.1nM. Three microliters of 3X in-house detection reagent was then delivered by FRD to each well (final concentrations in assay: 300mM Tris-HCl, 300mM Trizma base, 300mM MgCl, 1% Triton-X100, 5mM DTT, 500uM Coenzyme A trilithium salt, 450uM ATP, 1mM D-luciferin sodium salt monohydrate). Luciferase activity was then measured using a ViewLux CCD imager (PerkinElmer), with an average exposure time of 2-30 seconds (2X binning, medium/high gain).
As for `Cc1c(NC(=O)C(C)(C)C)cccc1-c1nc2ccccc2s1`, the “activity change, negative = inhibition” value was 2.61%.

For the compound `Cc1ccccc1C(=O)Nc1cccc(C(=O)Nc2ccccc2C(=O)O)c1`, the “activity change, negative = inhibition” value was -7.54%. On to `COc1ccc(C(=O)Nc2cccc(C(=O)O)c2)cc1S(=O)(=O)N1CCCC1`, for which the “activity change, negative = inhibition” value was -14%. Still for that read-out and setting: the result for `Cc1ccc(S(=O)(=O)N2CCN(C(=O)c3ccccc3-c3nc4ccccc4s3)CC2)c(C)c1` reads 15.4%. Take `COc1cccc(-c2nc3ccccc3s2)c1`: the Potency is 7.79 µM (active). Still for that read-out and setting: to `Cc1ccc2nc(-c3ccc(N)cc3)sc2c1` belongs 4.91 µM (active). As for `COc1ccc2nc(NC(=O)c3cccc(S(=O)(=O)N4CCOCC4)c3)sc2c1`, the “activity change, negative = inhibition” value was 16.6%.

Turning to `COc1cc(OC)cc(C(=O)Nc2ccc(-c3nc4ccccc4s3)c(C)c2)c1`, the “activity change, negative = inhibition” value is -18.6%. Consider `O=C(COC(=O)c1ccccc1[N+](=O)[O-])c1ccc2c(c1)OCO2`, for which the Potency is 0.0619 µM (active). On the same count and under the same terms, the result for `COc1ccc(C(=O)Nc2ccccc2C(=O)N/N=C/c2ccc(O)c(OC)c2)cc1` reads 0.011 µM (active).

On to `COc1cc(C(=O)Nc2cc(C)c(O)c(-c3nc4ccccc4s3)c2)cc(OC)c1OC`, for which the “activity change, negative = inhibition” value is -8.7%. On the same count and under the same terms, the result for `COc1ccc(NS(=O)(=O)c2cccc(C(=O)Nc3ccccc3C(=O)O)c2)cc1` reads -0.994%; that for `Cc1c(NC(=O)c2cccs2)cccc1-c1nc2ccccc2s1`, -9.6%. `O=C(O)c1ccc(NC(=O)c2cccc(C(=O)Nc3ccc(C(=O)O)cc3)c2)cc1`: the “activity change, negative = inhibition” value is -13.4%.

Take `Cc1c(C)c2ccc(OCC(=O)Nc3ccccn3)c(C)c2oc1=O`: the Potency is 0.0874 µM (active). For `O=C(O)c1ccc(NC(=O)c2cc(S(=O)(=O)N3CCCCC3)c(Cl)cc2Cl)cc1`, the “activity change, negative = inhibition” value is -9.37%. Consider `CC(C)(C)NC(=O)c1ccccc1-c1nc2ccccc2s1`, for which the “activity change, negative = inhibition” value was 16.5%.

As to `COc1ccc(-c2nc3ccccc3s2)cc1O`, the Potency is 2.46 µM (active). Same read-out and setting: to `CC(C)c1ccc(-c2nc3ccccc3s2)cc1` belongs 0.098 µM (active); to `Nc1ccc2nc(-c3ccc(O)cc3)sc2c1`, 6.19 µM (active).

In the case of `O=C(O)c1cccc(NC(=O)c2cccc(S(=O)(=O)N3CCc4ccccc4C3)c2)c1`, the “activity change, negative = inhibition” value was -8.2%.

In the case of `COc1ccc2nc(NC(=O)Cc3cccs3)sc2c1`, the “activity change, negative = inhibition” value is -18.1%. On the same count and under the same terms, to `O=C(O)c1ccc(NC(=O)c2ccccc2NC(=O)c2ccccc2Cl)cc1` belongs -9.72%. On the same count and under the same terms, the result for `O=C(O)c1cccc(NC(=O)c2cccc(S(=O)(=O)Nc3cccc(F)c3)c2)c1` reads -12%; that for `Cc1ccc(S(=O)(=O)N2CCOCC2)cc1C(=O)Nc1ccccc1C(=O)O`, -0.566%; that for `CCOC(=O)N1CCN(CC(=O)Nc2nc3ccc(OC)cc3s2)CC1`, 3.07%. For the compound `CN=c1scc(-c2ccccc2F)n1/N=C/c1ccc[nH]1`, the Potency is 0.123 µM (active). For the compound `O=C(O)c1cccc(NC(=O)c2cccc(S(=O)(=O)N3CCCCC3)c2)c1`, the “activity change, negative = inhibition” value was -2.55%. Still for that read-out and setting: the result for `COc1ccc2nc(NC(=O)c3ccc(S(=O)(=O)N4CCCC(C)C4)cc3)sc2c1` (stereo not given) reads -0.118%. `O=C(Nc1c(Cl)cc(Cl)cc1-c1nc2ccccc2s1)c1ccc(Br)o1`: the Potency was 13.8 µM (active). Regarding `CC(=O)Oc1ccc(C(=O)Nc2ccccc2C(=O)Nc2cccc(C(=O)O)c2)cc1`, the “activity change, negative = inhibition” value was -11.8%. Still for that read-out and setting: to `O=C(Nc1ccccc1C(=O)O)c1cc(S(=O)(=O)NCc2ccccc2)ccc1Cl` belongs -17.5%. In the case of `Cc1ccc2sc(-c3ccc(NC(=O)c4cc(-n5cnnc5)ccc4Cl)cc3)nc2c1`, the “activity change, negative = inhibition” value is 43.4%. In the case of `O=C(O)c1cccc(NC(=O)c2cccc(S(=O)(=O)N3CCc4ccccc43)c2)c1`, the “activity change, negative = inhibition” value is -6.28%. Turning to `O=C(O)c1cccc(NC(=O)c2cccc(NC(=O)C3CCCO3)c2)c1` (stereo not given), the “activity change, negative = inhibition” value was -14.9%. Same read-out and setting: the result for `Cc1c(NC(=O)c2cc(-n3cnnc3)ccc2Cl)cccc1-c1nc2ccccc2s1` reads -8.49%; that for `COc1cc(OC)cc(C(=O)Nc2ccccc2-c2nc3ccccc3s2)c1`, -6.18%; that for `O=C(Cc1ccc(Cl)cc1)Nc1cccc(C(=O)Nc2ccccc2C(=O)O)c1`, 9.02%.

For `CCOc1ccc2nc(NC(=O)c3ccccn3)sc2c1`, the Potency was 3.9 µM (active). Take `Cc1c(NS(C)(=O)=O)cccc1-c1nc2ccccc2s1`: the “activity change, negative = inhibition” value was 4.59%.
